Experimental data published in PubChem BioAssay (NCATS).
Results filed as inconclusive are left out. Values without a mark were called inactive. The source made the active and inactive calls. Calls follow the shape of the dose curve; as a rule, active = well fitted curve in the direction sought with a large enough effect; inconclusive = small, poorly fitted or top-dose-only effect, or another doubt; inactive = no such curve, though single readings can be large or run the other way.

assay: qHTS for Inhibitors of the vitamin D receptor (VDR): Hit Validation using a Texas Red Assay (AID 602201); details: VDR coregulator binding, Texas Red fluorescence polarization, agonist-bound VDR ligand-binding domain; series mostly up to 57.1 µM; activity, negative = inhibition: at the top concentration
How it was run: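 After a 2-hour room-temperature incubation, polarization of Texas-Red emission was read (Ex 595 nm/Em 615 nm). Final mix contained 7 nM Texas Red, 1.5 uM VDR-LBD and LG19078.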
% is scaled to controls: 0 for no effect and ±100 for the full control effect; potency is read from the fitted curve at half-maximal effect.

Row | SMILES | activity, negative = inhibition [%] | Potency
1 | O=C(NC1CCCCCC1)C(=S)N1CCOCC1 | -7.89 | 
2 | CN1CCN(C(=O)c2sc(=S)n(-c3ccccc3)c2N)CC1 | -19.6 | 
3 | CCCc1nnc(NC(=O)c2nc(S(=O)(=O)Cc3cccc(C)c3)ncc2Cl)s1 | -10.4 | 
4 | O=C1NN(c2ccccc2)C(=O)/C1=C\c1cccc(OC(=O)c2cccs2)c1 | 35.2 | 
5 | O=C(Nc1ccccc1)c1nc(S(=O)(=O)Cc2ccccc2F)ncc1Cl |  | 2.82 µM (active)
6 | O=C1C(C2=C(O)c3ccccc3C2=O)=Nc2ccccc21 | 19.9 | 
7 | O=C(/C=C/c1cccc([N+](=O)[O-])c1)c1cccs1 |  | 14.1 µM (active)
8 | O=C(O)CCNc1ccc(NCCC(=O)O)c2c1C(=O)c1ccccc1C2=O |  | 8.91 µM (active)
9 | O=C(CCS(=O)(=O)c1nc(-c2cccs2)cc(C(F)(F)F)n1)Nc1cc(Br)ccc1O |  | 5.62 µM (active)
10 | c1ccc(CCc2nn3c(Cn4cnc5ccccc54)nnc3s2)cc1 |  | 28.2 µM (active)
11 | S=C(NNc1ccnc2cc(Cl)ccc12)Nc1ccccc1Cl |  | 14.1 µM (active)
12 | COc1cccc(/C=C/c2[nH]c(=O)[nH]c(=O)c2[N+](=O)[O-])c1O | -10.5 | 
13 | Cc1ccc(CSC2=NS(=O)(=O)c3ccccc32)cc1 |  | 7.94 µM (active)
14 | CC(NC(=O)c1sc2cc([N+](=O)[O-])ccc2c1Cl)C(C)(C)C (stereo not given) |  | 3.55 µM (active)
15 | CCOC(=O)c1ccc(S(=O)(=O)Nc2cc(S(=O)(=O)N3CCOCC3)ccc2O)cc1 | -22.6 | 
16 | O=C(O)CN1C(=O)/C(=C\c2cc(Br)ccc2OCc2ccc(Cl)cc2Cl)SC1=S | 28.6 | 
17 | CCOC(=O)/C(=C\c1cccc(O)c1)c1nc2sc(C)c(C)c2c(=O)[nH]1 | -7.53 | 
18 | COc1ccccc1N1C(=O)C=C(Sc2nc(C)cc(C)n2)C1=O |  | 14.1 µM (active)
19 | O=c1nc(/C=C/c2cc([N+](=O)[O-])ccc2Cl)cc(C(F)(F)F)[nH]1 |  | 3.55 µM (active)
20 | CCOC(=O)CS(=O)(=O)c1nc(-c2ccccc2)cc(C(F)(F)F)n1 | -18.5 | 

Row | SMILES | activity, negative = inhibition [%] | Potency
21 | CCN(CC)S(=O)(=O)c1cc(NC(=O)c2ccc3c(c2)NC(=O)C(C)S3)ccc1C (stereo not given) | -2.56 | 
22 | CN1CCN(C(=S)C(=O)Nc2ccc(Br)cc2)CC1 |  | 17.8 µM (active)
23 | O=C(/C=C/c1ccnc2ccccc12)c1cccs1 |  | 28.2 µM (active)
24 | COc1ccc(C)cc1N1C(=N)/C(=C2/Nc3ccccc3S2)C(c2ccccc2)C1=O (stereo not given) |  | 10 µM (active)
25 | O=C(/C=C/c1ccc(Cl)cc1)c1ccc([N+](=O)[O-])o1 |  | 2.82 µM (active)
26 | COc1cc(/C=C2\C(=O)ON=C2c2ccccc2)cc(Br)c1O | 14 | 
27 | CCC(C)(C)n1nnnc1C(c1ccc(O)c(OC)c1)N1CCc2ccccc2C1 (stereo not given) |  | 25.1 µM (active)
28 | O=C(Nc1nc(-c2ccccn2)cs1)c1cc(Cl)ccc1[N+](=O)[O-] | -3.7 | 
29 | CCOC(=O)/C(C#N)=C1\C(=O)N(Cc2ccccc2)c2ccccc21 | -19.2 | 
30 | Oc1cc2c(cc1C(c1ccc(Cl)c(Cl)c1)N1CCCC1)OCO2 (stereo not given) |  | 8.91 µM (active)
31 | O=C(c1cccs1)c1no[n+]([O-])c1C(=O)c1cccs1 |  | 3.55 µM (active)
32 | COc1ccc(OC)c2c1C(=O)C(Cl)=C(Cl)C2=O |  | 7.08 µM (active)
33 | CC1(C)CC(=O)C(C(C2=C(O)CC(C)(C)CC2=O)c2ccc(O)c([N+](=O)[O-])c2)=C(O)C1 | -18.9 | 
34 | O=C(/C=C/c1cc(Br)ccc1O)c1ccco1 | 3.4 | 
35 | CC1=CC(=O)C(C(C)C)=CC1=NC(=O)c1ccc(C)cc1 | -11.6 | 
36 | CCn1c(CSc2nnc(-c3ccncc3)n2CCOC)nc2cc(C(=O)O)ccc21 |  | 15.8 µM (active)
37 | Cc1ccc(NN2C(=O)C=C(c3ccccc3)C2=O)cc1 | -16.9 | 
38 | CCN(CC)c1ccc(C=Nc2ccc(N(C)C)cc2)c(O)c1 | -1.5 | 
39 | CCS(=O)(=O)c1oc(-c2ccc(F)cc2)nc1S(=O)(=O)c1ccccc1 |  | 7.08 µM (active)
40 | Cc1nnc(NC(=O)c2nc(S(=O)(=O)Cc3ccccc3)ncc2Cl)s1 |  | 22.4 µM (active)
